Experimental findings from ChEMBL document CHEMBL3988442, “University of Dundee, Small-Polar-MMV Screening Library” (2021) are described below.

What all share (parameters): scale not given: direction of the effect not stated beside the values
Assay [1] addresses Protein translocase subunit SecA (Escherichia coli (strain K12)) (UniProt P10408). In words: Assay to Identify E. coli SecA ATPase Inhibitors. The format is functional. The following applies: 30 µM.
For assay [2], the target named is T1, Ubiquitin-activating enzyme e1, putative (Leishmania donovani (strain BPK282A1)) (UniProt E9BSI1).
T1 sequence (whole entry): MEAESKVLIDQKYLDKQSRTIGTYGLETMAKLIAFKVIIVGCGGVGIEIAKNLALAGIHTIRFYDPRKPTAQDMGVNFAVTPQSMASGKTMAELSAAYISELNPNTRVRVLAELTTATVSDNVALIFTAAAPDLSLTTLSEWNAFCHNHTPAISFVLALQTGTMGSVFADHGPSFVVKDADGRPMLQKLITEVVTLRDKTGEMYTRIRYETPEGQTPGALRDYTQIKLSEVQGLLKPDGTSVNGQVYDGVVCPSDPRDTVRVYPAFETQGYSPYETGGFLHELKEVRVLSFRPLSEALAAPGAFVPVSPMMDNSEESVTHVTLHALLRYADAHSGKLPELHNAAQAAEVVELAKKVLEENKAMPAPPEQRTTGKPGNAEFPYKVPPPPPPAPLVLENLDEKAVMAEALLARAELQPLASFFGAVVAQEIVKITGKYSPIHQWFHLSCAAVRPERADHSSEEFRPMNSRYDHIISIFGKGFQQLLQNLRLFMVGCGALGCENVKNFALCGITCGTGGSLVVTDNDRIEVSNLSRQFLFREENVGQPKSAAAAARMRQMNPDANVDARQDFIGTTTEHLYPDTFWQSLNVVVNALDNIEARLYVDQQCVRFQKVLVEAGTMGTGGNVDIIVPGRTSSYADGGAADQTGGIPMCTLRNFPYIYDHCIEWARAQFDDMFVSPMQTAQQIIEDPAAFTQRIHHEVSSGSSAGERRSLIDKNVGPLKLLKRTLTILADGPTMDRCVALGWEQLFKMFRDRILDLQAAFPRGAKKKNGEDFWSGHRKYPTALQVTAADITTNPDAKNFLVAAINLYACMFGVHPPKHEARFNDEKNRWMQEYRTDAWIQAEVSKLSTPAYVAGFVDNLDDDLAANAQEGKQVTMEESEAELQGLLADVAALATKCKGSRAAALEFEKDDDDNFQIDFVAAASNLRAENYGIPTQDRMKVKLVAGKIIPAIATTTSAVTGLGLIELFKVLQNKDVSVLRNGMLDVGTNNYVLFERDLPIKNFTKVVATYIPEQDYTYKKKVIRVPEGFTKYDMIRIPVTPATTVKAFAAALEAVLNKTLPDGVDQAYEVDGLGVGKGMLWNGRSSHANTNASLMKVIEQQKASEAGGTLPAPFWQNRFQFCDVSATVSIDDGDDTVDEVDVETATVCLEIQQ
Kind of assay: Leishmania donovani Ubiquitin Activating Enzyme (LdE1). The format is functional. Particulars: 30 µM.

Assay [3] addresses AMP-activated protein kinase, AMPK (Homo sapiens) (UniProt P54646+O43741+P54619+Q9UGJ0+Q9Y478+Q13131+Q9UGI9). Kind of assay: AMP-dependent Kinase enzyme assay. An in vitro enzyme assay that detects ADP turnover that is directly proportional to AMPK activity. This uses naive AMPK that is activated during the assay with MK-8722. The format is functional. The following applies: 30 µM.

Assay [4] addresses Sialic acid-binding Ig-like lectin 9 (Homo sapiens) (UniProt Q9Y336). Kind of assay: Hs-Siglec9 ALPHAscreen SOP 20170721. Particulars: 10 µM.
For assay [5], the system named is Trypanosoma cruzi. Kind of assay: Trypanosoma cruzi phosphomannomutase and mannose-1-phosphate guanylyltransferase assay. The format is functional. Particulars: 10 µM.
Assay [6] deals with T2, Arginase-2, mitochondrial (Homo sapiens) (UniProt P78540).
T2 sequence (whole entry): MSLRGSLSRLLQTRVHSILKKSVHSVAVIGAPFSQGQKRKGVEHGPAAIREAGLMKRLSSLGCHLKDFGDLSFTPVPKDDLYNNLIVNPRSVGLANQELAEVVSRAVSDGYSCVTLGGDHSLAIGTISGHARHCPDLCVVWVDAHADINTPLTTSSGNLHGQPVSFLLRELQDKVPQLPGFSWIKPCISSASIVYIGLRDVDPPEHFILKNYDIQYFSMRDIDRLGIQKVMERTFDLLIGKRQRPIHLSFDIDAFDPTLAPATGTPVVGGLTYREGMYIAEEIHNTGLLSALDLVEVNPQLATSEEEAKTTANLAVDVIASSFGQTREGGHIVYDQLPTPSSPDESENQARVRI
In words: in vitro enzyme assay to detect the production of urea directly proportional to the activity of Arginase II. Note: in the data most compounds retested in dose-response had high values. The following applies: 33.3 µM. The format is functional.

Assay [7] has as its target T3, Proteasome subunit beta (Trypanosoma cruzi) (UniProt O96673).
T3 sequence (whole entry): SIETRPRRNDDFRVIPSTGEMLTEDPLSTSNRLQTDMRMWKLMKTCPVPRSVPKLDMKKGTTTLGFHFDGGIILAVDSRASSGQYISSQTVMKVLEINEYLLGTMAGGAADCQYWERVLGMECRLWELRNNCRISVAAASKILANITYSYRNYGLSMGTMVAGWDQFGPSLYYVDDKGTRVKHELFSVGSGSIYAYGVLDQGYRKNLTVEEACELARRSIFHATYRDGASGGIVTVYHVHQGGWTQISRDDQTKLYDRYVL
Kind of assay: Trypanosoma cruzi proteasome chymotrypsin-like activity (TcProtChymo) assay. Note: in the data most compounds retested in dose-response had high values. The format is functional. Particulars: 9.37 µM.

Assay [8] is filed under the species Homo sapiens. Kind of assay: To identify inhibition of the IFN signalling (Jak-Stat) pathway via expression of an eGFP reporter gene under the control of an IFN-stimulated response element (ISRE) containing MxA promoter. In kind it is functional. The following applies: 30 µM.
In assay [9] the target is T4, Tyrosyl-tRNA synthetase, putative (Trypanosoma cruzi (strain CL Brener)) (UniProt Q4DSP6).
T4 sequence (whole entry): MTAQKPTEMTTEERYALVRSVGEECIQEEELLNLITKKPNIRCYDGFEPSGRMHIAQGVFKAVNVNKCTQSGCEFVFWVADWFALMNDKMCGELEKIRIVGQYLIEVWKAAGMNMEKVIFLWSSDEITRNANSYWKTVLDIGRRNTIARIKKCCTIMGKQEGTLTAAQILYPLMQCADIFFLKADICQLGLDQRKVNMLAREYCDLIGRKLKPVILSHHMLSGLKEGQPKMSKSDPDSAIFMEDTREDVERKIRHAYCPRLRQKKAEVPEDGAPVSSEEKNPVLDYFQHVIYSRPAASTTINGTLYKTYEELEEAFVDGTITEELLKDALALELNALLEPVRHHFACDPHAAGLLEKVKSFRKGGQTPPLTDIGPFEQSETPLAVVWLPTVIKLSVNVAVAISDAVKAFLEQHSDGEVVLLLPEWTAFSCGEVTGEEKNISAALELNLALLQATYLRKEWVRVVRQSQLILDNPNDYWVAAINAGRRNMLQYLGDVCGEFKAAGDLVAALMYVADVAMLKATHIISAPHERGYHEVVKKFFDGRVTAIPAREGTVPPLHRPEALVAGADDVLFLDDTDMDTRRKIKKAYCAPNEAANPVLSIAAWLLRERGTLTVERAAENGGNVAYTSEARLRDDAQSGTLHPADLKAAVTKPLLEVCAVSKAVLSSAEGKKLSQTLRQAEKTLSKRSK
In words: Trypanosoma cruzi tyrosyl tRNA synthetase (TcYRS) _High Tyrosine SOP. Note: in the data most compounds retested in dose-response had high values. The format is functional. The following applies: 30 µM.

Assay [10] addresses T4, Tyrosyl-tRNA synthetase, putative (Trypanosoma cruzi (strain CL Brener)). In words: Trypanosoma cruzi tyrosyl tRNA synthetase (TcYRS) SOP. Particulars: 30 µM. The format is functional.
Assay [11] has as its target Chromo domain-containing protein 1 (Saccharomyces cerevisiae (strain ATCC 204508 / S288c) (Baker's yeast)) (UniProt P32657). In words: ScCHD-1 Enzyme Inhibition Assay. Note: in the data most compounds retested in dose-response had high values. Particulars: 30 µM. The format is functional.

For some of these results: Results with a measured potency or affinity are listed apart.

Sialic acid-binding Ig-like lectin 9 (Homo sapiens), sequence (Q9Y336 whole entry): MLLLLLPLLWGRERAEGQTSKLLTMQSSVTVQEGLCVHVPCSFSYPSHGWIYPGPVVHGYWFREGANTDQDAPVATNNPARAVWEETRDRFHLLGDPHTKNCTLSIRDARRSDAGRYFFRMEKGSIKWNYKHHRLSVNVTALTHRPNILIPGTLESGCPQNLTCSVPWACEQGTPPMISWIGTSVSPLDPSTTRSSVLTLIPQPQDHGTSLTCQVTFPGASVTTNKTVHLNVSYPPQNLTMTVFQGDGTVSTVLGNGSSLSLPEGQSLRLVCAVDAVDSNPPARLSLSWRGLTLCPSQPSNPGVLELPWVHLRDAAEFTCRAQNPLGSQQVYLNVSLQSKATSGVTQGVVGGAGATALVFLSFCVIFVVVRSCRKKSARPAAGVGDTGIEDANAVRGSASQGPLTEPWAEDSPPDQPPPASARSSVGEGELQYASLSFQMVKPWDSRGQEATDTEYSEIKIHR
Protein translocase subunit SecA (Escherichia coli (strain K12)), sequence (P10408 whole entry): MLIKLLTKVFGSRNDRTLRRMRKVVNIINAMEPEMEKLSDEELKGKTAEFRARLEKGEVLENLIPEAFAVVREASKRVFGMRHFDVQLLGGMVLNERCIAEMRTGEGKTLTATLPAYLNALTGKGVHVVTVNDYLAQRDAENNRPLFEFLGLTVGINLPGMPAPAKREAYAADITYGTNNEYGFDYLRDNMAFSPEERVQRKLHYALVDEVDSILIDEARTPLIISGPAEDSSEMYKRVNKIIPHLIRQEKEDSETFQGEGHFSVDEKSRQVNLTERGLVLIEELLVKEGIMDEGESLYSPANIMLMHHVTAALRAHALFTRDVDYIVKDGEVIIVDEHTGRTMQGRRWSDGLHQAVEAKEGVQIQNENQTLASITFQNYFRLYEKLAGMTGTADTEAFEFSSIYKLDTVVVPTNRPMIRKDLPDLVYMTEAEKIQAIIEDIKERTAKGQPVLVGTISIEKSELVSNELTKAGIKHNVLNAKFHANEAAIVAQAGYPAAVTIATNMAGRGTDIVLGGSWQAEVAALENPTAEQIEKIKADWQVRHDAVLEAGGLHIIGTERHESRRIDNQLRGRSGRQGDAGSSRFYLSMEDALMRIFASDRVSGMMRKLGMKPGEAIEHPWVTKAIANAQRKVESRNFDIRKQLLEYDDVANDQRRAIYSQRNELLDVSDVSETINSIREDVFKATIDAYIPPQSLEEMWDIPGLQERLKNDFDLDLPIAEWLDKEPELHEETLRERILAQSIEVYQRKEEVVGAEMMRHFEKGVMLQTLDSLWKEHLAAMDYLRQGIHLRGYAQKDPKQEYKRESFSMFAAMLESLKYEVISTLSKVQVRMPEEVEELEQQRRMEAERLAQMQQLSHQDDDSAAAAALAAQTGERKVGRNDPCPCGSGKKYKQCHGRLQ
Chromo domain-containing protein 1 (Saccharomyces cerevisiae (strain ATCC 204508 / S288c) (Baker's yeast)), sequence (P32657 whole entry, the tested form may be a part): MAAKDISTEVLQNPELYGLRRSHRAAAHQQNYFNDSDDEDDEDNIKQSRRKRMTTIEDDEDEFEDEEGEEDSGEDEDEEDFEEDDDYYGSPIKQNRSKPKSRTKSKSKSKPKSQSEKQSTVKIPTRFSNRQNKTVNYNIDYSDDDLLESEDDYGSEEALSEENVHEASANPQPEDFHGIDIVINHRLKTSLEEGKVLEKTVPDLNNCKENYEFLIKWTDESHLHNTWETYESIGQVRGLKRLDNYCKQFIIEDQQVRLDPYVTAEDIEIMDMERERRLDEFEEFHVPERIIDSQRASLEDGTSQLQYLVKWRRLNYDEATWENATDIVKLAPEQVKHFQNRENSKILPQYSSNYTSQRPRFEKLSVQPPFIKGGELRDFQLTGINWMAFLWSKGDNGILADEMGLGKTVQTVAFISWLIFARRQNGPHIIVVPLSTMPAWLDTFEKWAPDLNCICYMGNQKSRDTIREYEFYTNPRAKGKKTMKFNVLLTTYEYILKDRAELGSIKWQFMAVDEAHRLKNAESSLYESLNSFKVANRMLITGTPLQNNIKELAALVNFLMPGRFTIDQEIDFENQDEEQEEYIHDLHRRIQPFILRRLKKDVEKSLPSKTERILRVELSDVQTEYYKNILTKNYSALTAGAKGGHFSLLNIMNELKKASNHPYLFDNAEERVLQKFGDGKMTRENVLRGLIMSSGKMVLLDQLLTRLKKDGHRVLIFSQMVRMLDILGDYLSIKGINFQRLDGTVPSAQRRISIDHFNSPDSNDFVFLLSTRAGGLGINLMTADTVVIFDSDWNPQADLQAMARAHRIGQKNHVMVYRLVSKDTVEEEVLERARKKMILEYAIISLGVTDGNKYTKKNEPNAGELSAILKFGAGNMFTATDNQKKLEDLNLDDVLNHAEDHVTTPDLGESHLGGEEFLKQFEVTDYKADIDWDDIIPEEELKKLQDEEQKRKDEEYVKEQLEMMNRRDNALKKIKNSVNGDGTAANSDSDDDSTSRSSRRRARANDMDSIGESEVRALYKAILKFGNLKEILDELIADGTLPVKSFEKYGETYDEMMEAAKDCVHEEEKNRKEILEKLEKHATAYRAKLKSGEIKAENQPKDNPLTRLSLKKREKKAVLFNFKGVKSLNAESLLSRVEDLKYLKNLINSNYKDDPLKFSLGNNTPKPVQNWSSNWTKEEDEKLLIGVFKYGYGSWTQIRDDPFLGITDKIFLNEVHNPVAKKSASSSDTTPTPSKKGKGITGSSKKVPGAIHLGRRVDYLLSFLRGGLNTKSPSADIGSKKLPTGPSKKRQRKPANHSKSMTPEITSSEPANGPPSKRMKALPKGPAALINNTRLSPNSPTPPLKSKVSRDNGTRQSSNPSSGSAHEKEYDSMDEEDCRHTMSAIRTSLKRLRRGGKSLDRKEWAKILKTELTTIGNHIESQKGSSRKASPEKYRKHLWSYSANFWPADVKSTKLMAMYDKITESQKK

With `c1cncc(COCc2nnc3n2CCN(Cc2ccoc2)C3)c1`, the Percent Effect in assay [1] was -1.23%; in assay [2], 18.2%; in [3], 3.03%; in [4] it was 9.78%; in assay [5], 5.21%; in assay [6], -8.28%. Further, the Percent Effect in assay [7] stood at 21%; in assay [8] it was 8.47%; in [9], 6.45%; in [10], 16.1%; in assay [11], 0.555%.

On to `CC(=O)Nc1ncc(S(=O)(=O)Nc2ccc(F)cc2)s1`, for which the Percent Effect is -4.49% in assay [1]; 17.3% in [2]; -9.36% in assay [3]; -7.58% in assay [4]; 2.36% in assay [5]; -0.88% in assay [6]. In addition, the Percent Effect in assay [7] was 12.2%; in assay [8] it was 20.4%; in [9], 3.17%; in assay [10], 10.3%; in assay [11], -10.6%.

Turning to `CC(c1ccccc1)n1c(SCC(=O)O)nnc1-c1ccccc1Cl` (stereo unspecified), the Percent Effect is -3.8% in assay [1]; 15.3% in assay [2]; -8.09% in assay [3]; 28.7% in [4]; 4.57% in [5]; -3.53% in assay [6]. For the same molecule, the Percent Effect in assay [7] was 9.65%; in assay [8], 13.3%; in assay [9], 4.21%; in assay [10], 12.8%; in assay [11], -5.19%.

For the molecule `COc1ccc(CNC(=O)NCc2c(C)cc(C)[nH]c2=O)cc1`, the Percent Effect was -5.07% in assay [1]; 13.2% in assay [2]; -3.13% in assay [3]; 12.1% in [4]; 0.84% in assay [5]; -5.04% in [6]. The Percent Effect in assay [7] was 6.18%; in assay [8], -18.2%; in [9], 3.45%; in [10] it was 13.6%; in assay [11] it was 3.42%.

For `COCCCN1CCc2cncnc2C1`, the Percent Effect was -2.65% in assay [1]; 5.06% in [2]; -237% in assay [3]; 6.45% in assay [4]; 9.35% in [5]; 2.66% in assay [6]. Moreover, the Percent Effect in assay [7] is 8.27%; in assay [8], -13.7%; in assay [9] it was 5.42%; in assay [10], 8.86%; in assay [11], -6.93%.

As to `Cc1ccc(C2CCCN2Cc2nc3c(cnn3C)c(=O)[nH]2)cc1C` (stereo unspecified), the Percent Effect in assay [1] was -4.42%; in assay [2], 27.9%; in assay [3], -6.55%; in assay [4] it was -1.46%; in assay [5], 5.19%; in assay [6], -1.52%. Further, the Percent Effect was 13.8% in assay [7]; 4.19% in assay [8]; 7.39% in assay [9]; 24.1% in [10]; -5.15% in [11].

With `CCc1cnc(CNc2ccc(C(=O)N3CCCC(C)C3)cc2C)o1` (stereo unspecified), the Percent Effect is -1.36% in [1]; -5.2% in [2]; 6.76% in [3]; -0.151% in assay [4]; -0.936% in assay [5]; -1.78% in assay [6]. The Percent Effect in assay [7] is 8.78%; in [8], 25.1%; in [9], -0.971%; in assay [10] it was 0%; in assay [11] it was -5.54%.

`COc1ccc(CN(C)C(=O)CCC(=O)c2cccs2)c(OC)c1OC`: the Percent Effect in assay [1] was -2.26%; in assay [2] it was -2.74%; in [3], -1.79%; in assay [4], 9.32%; in [5], 2.78%; in assay [6], -6.39%. Further, the Percent Effect is 10.7% in assay [7]; 18.4% in assay [8]; 9.38% in assay [9]; 21% in [10]; 2.3% in [11].

As to `COc1ccccc1CN(C)C(=O)c1cc(CN2CCC(O)CC2)on1`, the Percent Effect in assay [1] was -4.25%; in [2], 2.74%; in assay [3], 26.1%; in assay [4], 19.3%; in assay [5] it was 3.53%; in assay [6] it was 18.6%. Moreover, the Percent Effect in assay [7] is 12.8%; in assay [8], -1.57%; in assay [9], 6.45%; in assay [10], 20%; in assay [11], 100%.

As for `O=C(CN1CCc2ccccc21)Nc1ccc(OC(F)F)cc1`, the Percent Effect is -2% in assay [1]; 1.39% in assay [2]; 0.216% in [3]; 8.48% in assay [4]; -2.23% in assay [5]; 0.883% in assay [6]. The Percent Effect was 21.1% in [7]; 8.31% in assay [8]; 0% in assay [9]; -7.69% in assay [10]; 88.5% in assay [11].

For the molecule `Cc1cccc(CN2C[C@H]3OC(=O)N(CCCN4CCOCC4)[C@H]3C2)n1`, the Percent Effect was -5.71% in assay [1]; 5.33% in assay [2]; 0.534% in [3]; 17% in assay [4]; 0.682% in assay [5]; 2.08% in [6]. The Percent Effect in [7] was 11.9%; in assay [8], 2.81%; in assay [9] it was 10.4%; in [10], 16.1%; in assay [11], -8.08%.
